Source: PubChem BioAssay
An excerpt weighted towards active compounds, which were near 3.4% of everything screened.
GPR151 activ: activates the human receptor GPR151; activation, % at 11.2 µM; Q8TDV0; AID 1508602; PathHunter beta-arrestin GPR151 cells, luminescence; actives 1% (n = 650,000); in the data active = activation above about 4.9%
Target sequence (Q8TDV0 whole entry, looked up): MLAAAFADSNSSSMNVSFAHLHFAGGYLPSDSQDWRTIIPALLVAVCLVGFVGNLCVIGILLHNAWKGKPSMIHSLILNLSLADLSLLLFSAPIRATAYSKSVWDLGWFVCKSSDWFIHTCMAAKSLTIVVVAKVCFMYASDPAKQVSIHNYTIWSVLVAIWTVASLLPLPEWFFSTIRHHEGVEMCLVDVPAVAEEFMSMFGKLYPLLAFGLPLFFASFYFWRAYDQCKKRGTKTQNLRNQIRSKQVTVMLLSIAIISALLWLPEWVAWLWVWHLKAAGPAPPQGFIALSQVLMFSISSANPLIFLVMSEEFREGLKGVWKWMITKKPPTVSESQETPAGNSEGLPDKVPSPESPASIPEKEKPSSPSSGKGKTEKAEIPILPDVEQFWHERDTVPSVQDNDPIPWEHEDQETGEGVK
TEAD-YAP block: TEAD-YAP interaction inhibition; HEK-TIYL cells, TEAD-Gal4/YAP UAS-luciferase luminescence; inhibition, % at 9.12 µM; actives 1.4% (n = 640,000); AID 1259422; in the data active = inhibition above about 32%
MITF inh: blocks human microphthalmia-associated transcription factor | O75030 | AlphaScreen MITF homodimerization, bead proximity signal | inhibition, % at 2.6 µM | actives 0.91% (n = 650,000) | AID 1259374; in the data active = inhibition above about 50%
FBW7 act: human FBW7 E3 ligase activation, primary screen. AID 1259310. normalized activity (activation), % at 26.1 µM. Q969H0. AlphaScreen FBW7–phospho-cyclin E peptide binding, activator screen. actives 0.13% (n = 650,000); in the data active = normalized activity above about 1.9%;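 also: purified mutant Fbw7 with reduced substrate affinity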
MITF confirm: human MITF inhibition, confirmation. inhibition, % at 2.6 µM. AID 1259372. AlphaScreen MITF homodimerization, biotin/His-MITF beads. shares compounds with MITF inh. actives 16% (n = 4,700);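 active = inhibition above a cutoff derived from the DMSO control wells, cut at about 28% in these data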;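 also: inhibitors lower the bead chemiluminescence by keeping MITF from dimerizing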
AS interf DR: optically interferes with AlphaScreen signal in dose response; shares compounds with MITF inh; AlphaScreen optical interference counterscreen, cell-free; IC50, µM; actives 6% (n = 480); AID 1259373; call rule not given here
AlphaScreen intf2: optically interferes with AlphaScreen signal; inhibition, % at 2.6 µM; shares compounds with MITF inh; actives 7.6% (n = 4,700); LysRS AlphaScreen counterscreen, signal interference, triplicate;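 active = inhibition above a cutoff derived from the DMSO control wells, cut at about 30% in these data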
Large screens that a line does not name were inactive (follow-up assays come after a bar, where shown).

COC(=O)CSc1nnc(-c2ccc(C)cc2)o1	none
O=[N+]([O-])c1ccccc1CN1CCN(C/C=C/c2ccccc2)CC1	MITF inh 58 | MITF confirm inactive | AlphaScreen intf2 inactive
COc1cc(NC(=O)c2csc(-c3cccc(C(C)=O)c3)n2)cc(OC)c1OC	none
CCc1ccc(-n2nc3cc(C)c(N)cc3n2)cc1	none
CCCN(CCC)C(=O)c1cc2c(=O)n3ccccc3nc2n1C	none
CN1CCCN(Cc2c(Cl)cccc2Cl)CC1	MITF inh 63 | MITF confirm inactive | AlphaScreen intf2 inactive
CCC(C)c1ccccc1OCCCCN1CCOCC1 (stereo not given)	MITF inh 51.0 | MITF confirm inactive | AlphaScreen intf2 inactive
COc1cc(C(=O)N2CCN(Cc3cccc(Cl)c3)CC2)cc(OC)c1OC	none
COC(=O)CCN1CCN(S(=O)(=O)c2ccc(OC)cc2)CC1	MITF inh 60 | MITF confirm inactive | AlphaScreen intf2 inactive
COC1(OC)N=C(N)C2(C#N)C(c3cccc(C)c3)C12C#N (stereo not given)	MITF inh 52 | MITF confirm inactive | AlphaScreen intf2 inactive
CS(=O)(=O)N1CCN(Cc2cccnc2)CC1	MITF inh 66.6 | MITF confirm inactive | AlphaScreen intf2 inactive
O=C(NCc1cccnc1)C(=O)NCc1cccnc1	MITF inh 72 | MITF confirm inactive | AlphaScreen intf2 inactive
N#C/C(=C(/O)COC(=O)c1cc2c(s1)CCC2)c1nc2ccccc2[nH]1	MITF inh 86.6 | MITF confirm 81.8 | AS interf DR inactive | AlphaScreen intf2 inactive
O=C(Nc1nc2ccc3ccccc3c2s1)C1CC1	none
COc1cccc(CN2CCN(S(=O)(=O)Cc3ccccc3)CC2)c1	MITF inh 68.2 | MITF confirm inactive | AlphaScreen intf2 inactive
CSc1ccccc1NC(=O)CN(C)C(C)C(=O)NCc1ccc2c(c1)OCO2 (stereo not given)	MITF inh 88 | MITF confirm inactive | AlphaScreen intf2 inactive
Cc1ccc2c(c1)cc1c(=O)n(CC(=O)NCCN3CCOCC3)nc(C)n12	none
CC1CN=C(N(Cc2ccccc2)S(=O)(=O)c2ccc(Cl)s2)S1 (stereo not given)	none
O=C(COC(=O)/C=C/c1ccco1)COC(=O)/C=C/c1ccco1	MITF inh 78 | MITF confirm 63 | AS interf DR inactive | AlphaScreen intf2 inactive
CCOc1ccc(CN2CCCC(C(=O)N3CCCC3)C2)cc1 (stereo not given)	MITF inh 68 | MITF confirm inactive | AlphaScreen intf2 inactive
c1cncc(CN2CCN(Cc3cccnc3)CC2)c1	MITF inh 60 | MITF confirm inactive | AlphaScreen intf2 inactive
CCOC(=O)CN1CCN(C(C)=O)C(C(=O)N2CCCC2)C1 (stereo not given)	none
COC(=O)c1c(C)oc2ccc(NS(=O)(=O)c3cc(C)ccc3C)cc12	none
Cc1cc(C)cc(C(=O)NCC2CCC3(CCN(Cc4ccncc4)CC3)O2)c1 (stereo not given)	none
O=C(CN1Cc2ccccc2OC(c2ccccc2F)C1)NCC1CCS(=O)(=O)C1 (stereo not given)	MITF inh 61 | MITF confirm inactive | AlphaScreen intf2 inactive
CNC(=O)c1nnc(-c2ccccc2)o1	MITF inh 78.0 | MITF confirm inactive | AlphaScreen intf2 inactive
Cc1ccc(S(=O)(=O)N2CCN(CC3CC4C=CC3C4)CC2)cc1 (stereo not given)	MITF inh 68 | MITF confirm inactive | AlphaScreen intf2 inactive
CC(=O)C(/C=N/c1cc(-c2ccccc2)nn1Cc1ccccc1)=C(\C)O	none
Nc1ccc(NC(=O)c2ccc(C(=O)Nc3ccc(N)cc3N)cc2)c(N)c1	none
COc1ccc(OC)c(CN2CCN(Cc3cc(OC)ccc3OC)CC2)c1	MITF inh 57.1 | MITF confirm inactive | AlphaScreen intf2 inactive
COc1cc(-c2[nH]nc3c2C(c2cc(OC)c(OC(=O)N4CCOCC4)c(OC)c2)C(C#N)=C(N)O3)cc(OC)c1OC (stereo not given)	none
O=C(O)c1ccc(Cl)c(S(=O)(=O)Nc2cccc(Br)c2)c1	none
CCOC(=O)C1CCCCN1Cc1ccc(Br)cc1 (stereo not given)	MITF inh 55 | MITF confirm inactive | AlphaScreen intf2 inactive
CN1CCCN(Cc2ccc3c(c2)OCO3)CC1	MITF inh 52.1 | MITF confirm inactive | AlphaScreen intf2 inactive
COc1cc(OC)c(OC)cc1CN1CCN(C(=O)c2cccnc2)CC1	MITF inh 68 | MITF confirm inactive | AlphaScreen intf2 inactive
Cc1ncn(-c2ccc(N(C)c3ncc4cccc(-c5ccn[nH]5)c4n3)cc2)n1	MITF inh 57.7 | MITF confirm 57.4 | AS interf DR inactive | AlphaScreen intf2 inactive
CC1(C)CC(=O)C(C=NCc2cccc(F)c2)=C(O)C1	none
CN1CC[C@H](Oc2ccnc(C(=O)Nc3ccc4[nH]ncc4c3)c2)C1	none
CC(=O)Oc1ccccc1N1C(=O)c2ccc(Oc3cccc(N)c3)cc2C1=O	MITF inh 54 | MITF confirm 70 | AS interf DR inactive | AlphaScreen intf2 inactive
COC(=O)c1ccccc1OCCCOc1cccc2cccnc12	MITF inh 68 | MITF confirm inactive | AlphaScreen intf2 inactive
COc1cccc(CN2CCCCC2)c1	none
CC1CC(C)CN(CCCNC(=O)C2CCCN2c2nnc(N3CCCC3=O)s2)C1 (stereo not given)	none
COc1ccc(NC(=O)Nc2ccc(OC(C)C)cc2)cc1	none
CCc1ccc(C2C(C(=O)OC(C)C)=C(C)NC3=C2C(=O)CC(c2cccs2)C3)s1 (stereo not given)	none
COc1ccc(CN2CCN(Cc3ccc4c(c3)OCO4)CC2)cc1OC	MITF inh 82 | MITF confirm inactive | AlphaScreen intf2 inactive
Cc1ccc(-c2csc3nc(CNCCN(C)C)[nH]c(=O)c23)cc1	MITF inh 96 | MITF confirm inactive | AlphaScreen intf2 83
COc1ccc(C(=O)N2CCN(C(=O)c3cccnc3)CC2)cc1	none
CCOC(=O)c1cc(N2C(=O)C3C4C=CC(C4)C3C2=O)ccc1Cl (stereo not given)	MITF inh 59.3 | MITF confirm 55.0 | AS interf DR inactive | AlphaScreen intf2 inactive
COc1cc(Cl)cc(N=Cc2ccc(N3CCOCC3)cc2)c1O	none
COc1ccccc1NC(=O)CN1CCN(Cc2nc3ccccc3n2C)CC1	MITF inh 67.2 | MITF confirm inactive | AlphaScreen intf2 inactive
COC(=O)C1=C(C)N(C)C(=O)NC1c1ccccc1OC (stereo not given)	none
CC1CCCN(CCCN(Cc2cccs2)C(=S)Nc2ccc(Oc3ccccc3)cc2)C1 (stereo not given)	none
Nc1nc(-c2cccnc2)nn1C(=O)c1ccc([N+](=O)[O-])cc1	MITF inh 55.3 | MITF confirm inactive | AlphaScreen intf2 inactive
